The source of these data is PubChem BioAssay.

The nature of assay [1]: binders of probe aFSTL3 on microarray, primary screen, stem cell growth factor project, biochemical, small-molecule microarray, fluorescence 635/667 (AID 1064).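 Also: measures binding of the biotinylated anti-FSTL3 antibody to printed compounds.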 Particulars: higher = more signal.
The nature of assay [2]: binders from COS7 lysate, DM2A8 probe, primary screen, torsin A project, cell lysate, small-molecule microarray, fluorescence 635/667 (AID 1065). The settings on record: higher = more signal, COS7 lysate expressing mutant human TOR1A.
Assay [3] can be described thus: binders of probe aFGF2 on microarray, primary screen, stem cell growth factor project, biochemical, small-molecule microarray, fluorescence 635/667 (AID 1067).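 Also: measures binding of biotinylated aFGF2 protein to printed compounds on slides; z-score merges feature fluorescence and signal-to-noise across triplicate slides.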 The settings on record: higher = more signal.
A short description of assay [4]: binders of probe aFGF10 on microarray, primary screen, stem cell growth factor project, biochemical, small-molecule microarray, fluorescence 635/667 (AID 1071).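 Also: score merges 667 nm spot intensity and signal to noise from triplicate slides.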 The settings on record: higher = more signal.
The target of assay [5] is Neurogenic locus notch homolog protein 2 (Homo sapiens) (UniProt Q04721). Nature of the assay: Notch2 binders on small-molecule microarrays, primary screen, biochemical, small-molecule microarray, 635 nm fluorescence, stem cell growth factors (AID 1073). Particulars: Notch2 binding, higher = more signal.
Chain of Neurogenic locus notch homolog protein 2 (Homo sapiens) (Q04721 whole entry, looked up, canonical isoform): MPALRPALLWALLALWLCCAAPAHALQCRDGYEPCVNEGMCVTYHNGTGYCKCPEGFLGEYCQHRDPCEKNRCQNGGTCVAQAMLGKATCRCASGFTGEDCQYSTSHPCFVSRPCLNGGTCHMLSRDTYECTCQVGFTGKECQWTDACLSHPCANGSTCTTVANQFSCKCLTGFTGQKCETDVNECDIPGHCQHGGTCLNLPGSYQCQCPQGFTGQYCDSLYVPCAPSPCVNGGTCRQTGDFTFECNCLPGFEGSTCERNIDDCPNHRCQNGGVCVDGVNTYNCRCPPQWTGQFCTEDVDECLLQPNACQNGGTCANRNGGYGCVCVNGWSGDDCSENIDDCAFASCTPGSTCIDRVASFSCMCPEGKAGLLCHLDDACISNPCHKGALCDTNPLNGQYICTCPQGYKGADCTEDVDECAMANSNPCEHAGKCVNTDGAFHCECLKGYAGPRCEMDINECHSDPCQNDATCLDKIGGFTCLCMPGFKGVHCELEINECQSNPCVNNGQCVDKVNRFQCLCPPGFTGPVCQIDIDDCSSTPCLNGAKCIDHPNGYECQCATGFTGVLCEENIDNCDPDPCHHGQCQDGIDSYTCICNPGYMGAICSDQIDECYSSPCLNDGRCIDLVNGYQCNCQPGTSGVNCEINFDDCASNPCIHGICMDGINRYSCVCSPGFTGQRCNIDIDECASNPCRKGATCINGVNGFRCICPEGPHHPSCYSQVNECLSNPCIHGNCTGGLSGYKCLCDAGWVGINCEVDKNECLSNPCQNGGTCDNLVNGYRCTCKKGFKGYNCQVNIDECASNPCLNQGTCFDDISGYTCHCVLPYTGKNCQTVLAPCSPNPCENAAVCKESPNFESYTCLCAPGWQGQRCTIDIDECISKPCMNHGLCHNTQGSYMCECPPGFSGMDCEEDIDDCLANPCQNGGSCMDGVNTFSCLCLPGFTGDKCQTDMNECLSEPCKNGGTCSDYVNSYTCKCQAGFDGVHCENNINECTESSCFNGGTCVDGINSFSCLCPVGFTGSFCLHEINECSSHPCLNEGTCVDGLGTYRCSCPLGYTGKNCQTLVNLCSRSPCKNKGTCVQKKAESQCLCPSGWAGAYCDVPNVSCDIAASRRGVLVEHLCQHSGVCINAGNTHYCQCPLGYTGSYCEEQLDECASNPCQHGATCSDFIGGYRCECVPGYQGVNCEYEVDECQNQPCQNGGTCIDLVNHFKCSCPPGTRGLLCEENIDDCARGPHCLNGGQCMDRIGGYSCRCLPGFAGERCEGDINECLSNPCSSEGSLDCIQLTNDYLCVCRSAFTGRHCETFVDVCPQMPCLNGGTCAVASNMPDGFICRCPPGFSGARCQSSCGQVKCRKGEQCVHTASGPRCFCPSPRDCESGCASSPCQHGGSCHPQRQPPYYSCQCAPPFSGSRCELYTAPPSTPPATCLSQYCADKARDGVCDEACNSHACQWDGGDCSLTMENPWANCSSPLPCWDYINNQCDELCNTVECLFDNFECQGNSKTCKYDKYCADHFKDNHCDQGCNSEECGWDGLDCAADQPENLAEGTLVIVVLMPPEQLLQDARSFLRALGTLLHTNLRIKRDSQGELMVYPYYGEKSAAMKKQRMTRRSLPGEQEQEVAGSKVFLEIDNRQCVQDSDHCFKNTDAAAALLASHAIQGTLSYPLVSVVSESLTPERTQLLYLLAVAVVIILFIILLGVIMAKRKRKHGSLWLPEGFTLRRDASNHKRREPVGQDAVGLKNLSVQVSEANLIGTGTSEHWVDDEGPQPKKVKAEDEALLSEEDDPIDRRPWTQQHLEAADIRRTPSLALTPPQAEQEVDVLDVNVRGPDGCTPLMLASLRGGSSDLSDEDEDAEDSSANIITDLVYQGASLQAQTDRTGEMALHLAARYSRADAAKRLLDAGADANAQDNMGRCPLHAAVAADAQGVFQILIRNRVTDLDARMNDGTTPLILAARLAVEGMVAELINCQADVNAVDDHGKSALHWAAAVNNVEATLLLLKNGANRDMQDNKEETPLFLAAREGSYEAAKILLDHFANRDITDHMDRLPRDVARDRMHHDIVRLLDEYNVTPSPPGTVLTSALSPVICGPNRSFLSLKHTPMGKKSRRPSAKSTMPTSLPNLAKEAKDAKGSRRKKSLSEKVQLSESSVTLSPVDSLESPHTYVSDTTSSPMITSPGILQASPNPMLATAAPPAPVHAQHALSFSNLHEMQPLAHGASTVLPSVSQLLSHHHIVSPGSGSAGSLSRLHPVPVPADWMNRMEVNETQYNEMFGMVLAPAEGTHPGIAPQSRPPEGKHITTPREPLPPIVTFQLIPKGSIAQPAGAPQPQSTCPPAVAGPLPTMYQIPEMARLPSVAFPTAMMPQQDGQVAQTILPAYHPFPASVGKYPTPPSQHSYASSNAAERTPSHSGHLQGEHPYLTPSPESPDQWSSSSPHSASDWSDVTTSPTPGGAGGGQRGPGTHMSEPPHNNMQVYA
Assay [6] deals with Pro-neuregulin-1, membrane-bound isoform (Homo sapiens) (UniProt Q02297). Description: NRG1 binders on small-molecule microarrays, primary screen, psychiatric disease protein project, biochemical, small-molecule microarray, fluorescence 635/667 (AID 1075).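 Also: score combines 667 nm spot fluorescence with signal to noise.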 Particulars: NRG1 binding, 635 nm fluorescence, higher = more signal.
Chain of Pro-neuregulin-1, membrane-bound isoform (Homo sapiens) (Q02297 whole entry, looked up, the tested form may be a part, canonical isoform): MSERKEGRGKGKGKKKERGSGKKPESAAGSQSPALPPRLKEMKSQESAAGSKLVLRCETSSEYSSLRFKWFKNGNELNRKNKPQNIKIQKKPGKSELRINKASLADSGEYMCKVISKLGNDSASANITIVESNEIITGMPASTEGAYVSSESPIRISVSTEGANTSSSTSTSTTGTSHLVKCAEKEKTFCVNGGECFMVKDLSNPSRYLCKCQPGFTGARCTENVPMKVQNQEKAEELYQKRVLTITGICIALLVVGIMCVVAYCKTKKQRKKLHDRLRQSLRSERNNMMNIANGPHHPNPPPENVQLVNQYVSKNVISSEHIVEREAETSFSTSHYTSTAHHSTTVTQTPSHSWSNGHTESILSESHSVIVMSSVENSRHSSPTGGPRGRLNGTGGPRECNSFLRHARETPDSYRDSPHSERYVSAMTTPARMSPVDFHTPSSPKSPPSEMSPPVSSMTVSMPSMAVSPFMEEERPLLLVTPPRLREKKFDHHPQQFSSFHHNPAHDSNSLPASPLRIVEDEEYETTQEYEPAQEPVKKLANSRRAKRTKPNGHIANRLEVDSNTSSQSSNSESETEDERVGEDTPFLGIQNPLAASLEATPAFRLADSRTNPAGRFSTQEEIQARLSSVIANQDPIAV
In assay [7] the test system is Neuregulin-1 EGF-like domain. Description: binders of neuregulin-1 EGF-like domain, primary screen, biochemical, small-molecule microarray, 635 nm fluorescence (AID 1081).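 Also: binding of the protein to compounds printed on small-molecule microarray slides.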 The settings on record: small-molecule microarray binding, higher = more signal.
A short description of assay [8]: FRG1 promoter luciferase signal modulators, primary screen, FRG1 inhibition for FSHD, cell-based, C2C12 myotubes, firefly/Renilla luciferase, luminescence (AID 1084). Particulars: higher = more signal, called active from +8 up or from −8 down.
A short description of assay [9]: binders of probe aFST on microarray, primary screen, stem cell growth factor project, biochemical, small-molecule microarray, fluorescence 635/667 (AID 1086).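 Also: score merges 667 nm fluorescence with signal-to-noise of each printed compound spot.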 The settings on record: higher = more signal.
Assay [10] can be described thus: binders of probe aHhip on microarray, primary screen, stem cell growth factor project, biochemical, small-molecule microarray, fluorescence 635/667 (AID 1087).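 Also: score merges spot fluorescence at 667nm with spot signal to noise ratio.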 Particulars: higher = more signal.

The source made the active and inactive calls.

Turning to `CC(C)C(O)C1C=CC2C(=O)N(C)C(=O)C2N1Nc1ccccc1` (stereo not given), the composite z-score was 0.383 in assay [1]; 0.681 in [2]; 0.364 in [3]; 0.914 in assay [4]; 1.69 in [5]; 1.19 in [6]. Besides, the composite z-score in assay [7] was 1.37; in assay [9], 1.35; in [10], 0.67. Also, in [8], the z-score was 2.73 (inactive).

Consider `COCCCNC(=O)[C@]1(CCC(=O)OC(C)(C)C)N=C(c2ccc(OCCCO)cc2)O[C@@H]1c1ccccc1`, for which the composite z-score is 1.19 in assay [1]; 0.389 in assay [2]; 0.0629 in [3]; 0.578 in assay [4]; 0.819 in assay [5]; 1.96 in assay [6]. Moreover, the composite z-score in assay [7] stood at 1.28; in assay [9] it was 0.888; in [10], 0.591. For the same molecule, the z-score in [8] was 0.977 (inactive).

As for `CN1C(=O)C2C=CC(C(O)C3CCCCC3)N(N3CCCCC3)C2C1=O` (stereo not given), the composite z-score in assay [1] was -0.0863; in [2] it was 1.54; in assay [3] it was 0.156; in assay [4], 0.644; in assay [5], 1.52; in assay [6] it was 1.51. For the same molecule, the composite z-score was found to be 1.23 in assay [7], 1.01 in assay [9] and 0.398 in assay [10]. The z-score in [8] was 0.573 (inactive).

`C=C(/C(=C/C[C@@H](OC(=O)c1ccncc1)c1ccc(OCCO)cc1)c1cc(C(=O)OC)ccc1OC)C(C)C`: the composite z-score in [1] is -0.445; in [2], 1.24; in assay [3], -0.139; in [4] it was 0.93; in assay [5] it was 0.833; in assay [6], 0.679. Besides, the composite z-score in [7] is 1.13; in [9], 0.0136; in assay [10], -0.399. Further, the z-score in [8] is 0.317 (inactive).

As for `O=C1O[C@@H](c2ccccc2)[C@@H](c2ccccc2)N2[C@@H](c3ccccc3OCCO)[C@]3(C(=O)Nc4ccc(C#CCCO)cc43)[C@@H](C(=O)N3CCN(c4ncccn4)CC3)[C@H]12`, the composite z-score was -0.132 in assay [1]; -0.167 in assay [2]; -0.0004 in assay [3]; 0.608 in assay [4]; 1.34 in assay [5]; 1.56 in [6]. For the same molecule, the values for the composite z-score in [7], in [9] and in assay [10] were 1.13, 0.29 and -0.069, respectively. Moreover, in assay [8], the z-score was -2.32 (inactive).

With `CC=CC(O)C1C=CC2C(=O)N(C)C(=O)C2N1N1CCCCC1` (stereo not given), the composite z-score in [1] is -0.0771; in assay [2], 0.326; in [3] it was -0.0231; in assay [4], 0.862; in [5], 1.45; in assay [6] it was 1.85. Also, the composite z-score in [7] is 1.26; in assay [9], 0.697; in assay [10] it was -0.305. For the same molecule, in [8], the z-score is 1.89 (inactive).

For `COCCCNC(=O)[C@@]1(Sc2ccc(C)cc2)CC(=O)N(Cc2cc(C(F)(F)F)cc(C(F)(F)F)c2)[C@@H]1c1ccc(CO)cc1`, the composite z-score is 0.0028 in assay [1]; 0.525 in assay [2]; -0.144 in assay [3]; -0.29 in assay [4]; 0.0762 in [5]; 1.22 in assay [6]. Moreover, the composite z-score in [7] is 0.875; in assay [9], -0.168; in [10], 0.213. For the same molecule, the z-score in [8] was -0.42 (inactive).

As for `C=CCC(OC(C)=O)[C@@H]1[C@@H](N(Cc2cc3ccccc3o2)C(=O)c2ccc(C)cc2)c2cc(OCCCO)ccc2N1C(=O)Cc1ccc2ccccc2c1` (stereo not given in full), the composite z-score is 0.222 in assay [1]; -0.603 in [2]; 0.0755 in [3]; 0.113 in assay [4]; -0.242 in assay [5]; -0.0075 in assay [6]. Moreover, the results for the composite z-score in assay [7], in assay [9] and in assay [10] were -0.345, 0.292 and 0.107, respectively. Also, the z-score in assay [8] was -0.286 (inactive).

Take `Cc1ccc(S[C@]2(C(=O)NCC(F)(F)F)CC(=O)N(Cc3ccccc3)[C@@H]2c2ccc(CO)cc2)cc1`: the composite z-score is 0.2 in assay [1]; 0.179 in assay [2]; -0.158 in [3]; -0.453 in assay [4]; -0.851 in assay [5]; 0.248 in assay [6]. For the same molecule, the composite z-score in assay [7] was 0.463; in assay [9], -0.543; in assay [10], -0.266. Also, the z-score in assay [8] was -2.41 (inactive).

For `CCCCN1CC=CC23O[C@@H]4C=CCOC(=O)[C@@H]4[C@H]2C(=O)N(C(C)CO)[C@@H]3C1=O` (stereo not given in full), the composite z-score in [1] is 0.762; in assay [2], -0.665; in assay [3], -0.187; in assay [4], -0.174; in assay [5], -1.03; in [6], 1.7. Moreover, the composite z-score in [7] is 0.745; in assay [9], -0.0725; in assay [10], -0.189. Also, the z-score in assay [8] is 1.66 (inactive).

With `O=C1O[C@@H](c2ccccc2)[C@@H](c2ccccc2)N2[C@@H](c3ccccc3OCCO)[C@]3(C(=O)Nc4ccc(C#CCCO)cc43)[C@@H](C(=O)Nc3nc4ccccc4s3)[C@H]12`, the composite z-score in assay [1] is -0.0348; in [2] it was 0.74; in assay [3], -0.0165; in [4], 1.07; in [5], 1.36; in assay [6], 1.5. For the same molecule, the values for the composite z-score in assay [7], in assay [9] and in assay [10] were 1.3, 0.73 and 0.28, respectively. Also, the z-score in assay [8] is -2.4 (inactive).

As to `O=C(CCCCCCC(=O)Nc1ccccc1)N/N=C/c1ccccc1`, the composite z-score was -0.199 in [1]; 0.0786 in [2]; -0.141 in [3]; 0.0493 in assay [4]; -0.252 in assay [5]; -0.384 in assay [6]. Also, the composite z-score was -0.147 in assay [7], -0.0659 in assay [9] and 0.0373 in assay [10]. Further, the z-score in assay [8] is 0.0691 (inactive).

In the case of `COC(=O)[C@@]1(Cc2ccccc2)[C@H]2c3cc(C(=O)N4CCCC4)n(Cc4ccsc4Br)c3C[C@H]2CN1C(=O)c1ccccc1`, the composite z-score in assay [1] was 0.166; in assay [2] it was -0.411; in assay [3], 0.281; in assay [4] it was 0.682; in assay [5], 1.72; in assay [6] it was 1.46. The composite z-score in assay [7] was 1.18; in [9] it was 1.51; in assay [10], 0.155. The z-score in assay [8] was -0.444 (inactive).
